This is an account of results in PubChem BioAssay AID1347076 (National Center for Advancing Translational Sciences (NCATS), 2019).

About 13,000 (3.2%) of roughly 400,000 compounds were called active. About 18% were inconclusive and are not listed. The call rests on the fitted dose curve; in most records, active means well fitted cell-killing curve with a large enough effect; inconclusive means small, poorly fitted or top-dose-only effect, or effect the other way; inactive means flat fitted curve, though single readings scatter. Shown is part of a subset that was picked to be rich in actives. Entries that show only a call come without a potency.
Potency means the concentration at half of the fitted maximal effect.

The assay can be described thus: qHTS assay for MDR1-selective chemotherapeutics: Primary screen using the drug-selected MDR subline cells KB-V1. Further: nearly all actives have a fitted effect of over 60% in size. To be noted: KB-V1 MDR cells viability, CellTiter-Glo, 72 h; series mostly up to 46.1 µM. The text has this:
A prime difficulty in effectively treating cancer is the development of cellular resistance to multiple structurally unrelated anticancer drugs, a phenomenon known as multidrug resistance (MDR). […] Numerous strategies to overcome P-gp-mediated MDR have been explored, including the design of drugs that evade recognition and efflux, and development of inhibitors to block efflux and restore drug accumulation. […] An alternative approach is to exploit resistance by identifying drugs that target MDR cells over the non-resistant parental cells from which they were selected. […] The development of MDR1-selective agents represents a new strategy for resolving multidrug resistance, as it remains a long-standing clinical challenge for cancer chemotherapy.
Our goal is to identify compounds that selectively kill P-gp-expressing MDR cells. We will identify MDR1-selective compounds by comparing toxicity of compounds in the screening library against parental, drug-naive (KB-3-1) adenocarcinoma cells as well as their drug-selected MDR sub-line (KB-V1). The differential toxicity of compounds against these two cell lines will be used to identify MDR1-selective compounds, whose cytotoxicity is potentiated, rather than diminished, by P-gp expression. This assay will be utilized to conduct a quantitative high-throughput screen (qHTS) in collaboration with the NIH Chemical Genomics Center to identify selective agents, and probe hits arising from the screen will be validated using secondary assays and characterized through a well-established follow-up research program. This screen was run against the entire NCGC library collection of about 400,000 compounds.
NIH Molecular Libraries Probe Production Network [MLPCN]
NIH Chemical Genomics Center [NCGC]
PI: Michael Gottesman, National Cancer Institute, NIH
Briefly, 5 microL of media containing either KB-V1 cells (columns 1-2, 4-48) are dispensed into Greiner white, treated solid-bottom 1536-well assay plates (media-only control is added to column 3). Compounds are then transferred via Kalypsys pin tool equipped with 1536-pin array (10 nL slotted pins, V&P Scientific, San Diego, CA). Following addition of compound, the plates are incubated at 37 degrees C for 72 hours. CellTiter-Glo (2.5 µL/well) is then added, and the plates are read in a ViewLux reader (Perkin-Elmer, clear luminescence filter, 1 second exposure, 1x binning) following a 10 minute incubation. All cells are dispensed in DMEM phenol-red free media containing 10% FBS.
Library plates were screened starting from the lowest and proceeding to the highest concentration. Vehicle-only plates, with DMSO being pin-transferred to columns 5-48, will be inserted uniformly at the beginning and the end of each library in order to monitor and record any shifts in the background, which can be affected by reagent dispensers or loss in enzyme activity over time. Screening data will be corrected, normalized, and concentration-effect relationships will be derived by using publicly-available NCGC, NCATS curve fitting algorithms (http://ncgc.nih.gov/pub/openhts).
A general note: In qHTS, concentration-response curves come from the screen itself.
Turning to `COC(=O)c1cc(C(=O)OC)cc(N2C(=O)CC(N3CCN(c4ccccc4)CC3)C2=O)c1` (stereo unspecified), the Potency result is “inactive”.

For `Cc1c(Cl)cccc1NC(=O)C1CCCN(C(=O)c2cnn(-c3ccccc3)c2-n2cccc2)C1` (stereo unspecified), the Potency entry is “inactive”.

`CCC(=O)Nc1ccc(C(=O)CSc2nnc(CNc3ccc(Cl)cc3)o2)cc1OC`: the Potency was 14.6 µM (active).

On to `CCC(=O)N1c2ccccc2CC1C(=O)N1CCN(c2ccccc2F)CC1` (stereo unspecified), for which the Potency result is “inactive”.

Regarding `O=C(C(=O)N1CCN(c2ccccc2)CC1)c1ccc2c(c1)OCO2`, the Potency entry was “inactive”.

On to `COc1ccc(-c2noc(CSc3nnc(-c4ccccc4)n3-c3ccc(F)cc3)n2)c(OC)c1`, for which the Potency result was “inactive”.

For `Cc1cccc(C)c1NC(=O)COC(=O)c1c(C)nn(-c2ccccc2)c1C`, the Potency entry was “inactive”.

For `NS(=O)(=O)c1ccc(CNC(=O)c2cc(S(=O)(=O)N3CCOCC3)ccc2N2CCCC2)cc1`, the Potency entry is “inactive”.

`COc1ccc(CSc2nnnn2-c2ccc(C(=O)O)cc2)cc1`: the Potency entry was “inactive”.

In the case of `O=C(NN1C(=O)C2C(C1=O)C1C=CC2C12CC2)c1ccccc1Cl` (stereo unspecified), the Potency result is “inactive”.

Turning to `Cc1ccc(C(=O)Nc2c(-c3ccccc3)[nH][nH]c2=O)cc1`, the Potency result was “inactive”.

As to `CCCCOc1ccc(CNC(=O)c2ccc3c(c2)N(C)C(=O)C2CCCCN32)cc1` (stereo unspecified), the Potency result was “inactive”.

Turning to `CC(=O)NCCC(=O)Nc1nc(-c2ccc3c(c2)OCCO3)cs1`, the Potency result was “inactive”.

Consider `COc1ccccc1Oc1ccc(S(=O)(=O)Nc2cccnc2)cc1`, for which the Potency was 2.59 µM (active).

In the case of `C[C@H]1CN([C@@H](C)CO)C(=O)CCCn2cc(nn2)CO[C@@H]1CN(C)S(=O)(=O)c1cccs1`, the Potency result is “inactive”.

As for `O=C(N/N=C\c1ccc(Br)cc1)c1ccc(Cn2cccn2)o1`, the Potency was 11.6 µM (active).

Turning to `COc1ccc(/C=C(\C#N)c2c[nH]c3ccccc23)cc1`, the Potency was 1.3 µM (active).

Take `O=C(CCNS(=O)(=O)c1ccc(Br)cc1)NCC1CCCO1` (stereo unspecified): the Potency entry is “inactive”.

On to `O=C(NN=Cc1ccc2c(c1)CCC2)c1ccccc1O`, for which the Potency entry is “inactive”.

For the molecule `COc1ccc(NC(=O)CSc2nnnn2-c2cccc(OC)c2)cc1`, the Potency entry was “inactive”.

As for `N#Cc1ccc(C(C(=O)NCc2ccccc2)n2c(=O)c(-c3ccco3)nc3ccccc32)cc1` (stereo unspecified), the Potency result was “inactive”.

Turning to `COC(=O)c1c(C)[nH]c(C(=O)/C=C/c2ccc(Cl)cc2)c1C`, the Potency is 14.6 µM (active).

Consider `O=C(CN1C(=O)NC(Cc2ccccc2)(Cc2ccccc2)C1=O)NCC1CCCCC1`, for which the Potency was 20.6 µM (active).

Consider `COc1cc(OC)c(C(=O)Nc2ccc(N(C)C)cc2)cc1OC`, for which the Potency entry is “inactive”.

On to `O=C(C=CC(=O)Nc1ccc(F)cc1F)Nc1ccc(F)cc1F`, for which the Potency result is “inactive”.

For the molecule `O=C(/C=C/[C@H]1O[C@@H](n2cnc3c(NC(=O)c4ccccc4)ncnc32)[C@H](O)[C@@H]1O)NCc1ccccc1`, the Potency entry was “inactive”.

On to `CCCC(=O)N1CCC1(C)C(=O)Nc1ccc(-n2cncn2)cc1` (stereo unspecified), for which the Potency entry was “inactive”.

On to `O=S(=O)(c1cccs1)N1CCN(Cc2ccccc2)CC1`, for which the Potency was 16.4 µM (active).

As for `COC(=O)CSc1nc2ccccc2c(=O)n1Cc1ccccc1`, the Potency result was “inactive”.

Regarding `COC(=O)c1ccc(NC(=O)c2cc(Cl)ccc2OC)cc1`, the Potency result was “inactive”.

`CC(C)C[C@H]1CN([C@@H](Cc2ccccc2)CN2CCC[C@@H]2CN2C(=O)C(=O)NC[C@@H]2Cc2ccc(O)cc2)C(=O)C(=O)N1CCc1ccccc1`: the Potency entry is “inactive”.

Consider `COc1ccccc1-c1nnc2n1N=C(c1ccc(OC(F)F)c(OCC3CC3)c1)CS2`, for which the Potency entry is “inactive”.

Take `Cc1cccc(C)c1NC(=O)CN1CCN(c2ccc(F)cc2)CC1`: the Potency entry was “inactive”.

With `Cc1cccc(N(CC(=O)N2CCCC2)S(C)(=O)=O)c1C`, the Potency result is “inactive”.

With `O=[N+]([O-])c1ccc(CN2CC(N3CCC(c4ccccc4)CC3)CS2(=O)=O)cc1` (stereo unspecified), the Potency result was “inactive”.

On to `COC(=O)c1ccc(CN2C(=O)C(Cc3ccccc3)ON=C2c2ncccc2C)o1` (stereo unspecified), for which the Potency entry is “inactive”.

Consider `CC(=O)OC[C@@H]1CN(Cc2ccccc2)C[C@H](n2cnc3c(NCc4ccco4)ncnc32)O1`, for which the Potency result was “inactive”.

For `CN(c1ccccc1)S(=O)(=O)c1cc(C(=O)OCC(=O)N2CCN(C(=O)c3ccco3)CC2)ccc1Cl`, the Potency result was “inactive”.

As to `Cc1cccc(CN2CCN(C3CN(Cc4cn(Cc5ccccc5F)nn4)S(=O)(=O)C3)CC2)c1` (stereo unspecified), the Potency result is “inactive”.

As for `O=C(C1CCCO1)N1CCN(C(=O)C23CC4CC(CC(C4)C2)C3)CC1` (stereo unspecified), the Potency entry is “inactive”.

As to `Cc1c(C)c(C)c2[nH]c(=S)[nH]c2c1C`, the Potency was 3.66 µM (active).

Turning to `Nc1ccccc1-c1nc2ccncc2[nH]1`, the Potency result is “inactive”.

Consider `CCc1nc2c(OCC(=O)C(C)(C)C)cccn2c1N(C)C(=O)c1ccccc1F`, for which the Potency entry is “inactive”.

Take `Cc1cc(C)cc(NC(=O)CSCc2cnn(-c3ccccc3)c2-n2cccc2)c1`: the Potency was 18.4 µM (active).

Consider `Cc1cc(O)ccc1-c1cnc2ccccc2n1`, for which the Potency is 14.6 µM (active).

On to `COc1ccc(CNC(=O)CCCn2nc(C)c([N+](=O)[O-])c2C)cc1`, for which the Potency is 25.9 µM (active).

Regarding `COc1ccc(C(C(=O)NC2CCCCC2)N(C(=O)CCl)c2ccccc2Cl)cc1` (stereo unspecified), the Potency result was “inactive”.

On to `O=C(NCC(c1cccs1)N1CCOCC1)c1cc(-c2ccccn2)nc2ccccc12` (stereo unspecified), for which the Potency entry was “inactive”.

In the case of `Cc1cc(C(=O)Nc2nnc(C3CC3)s2)c(C)s1`, the Potency result is “inactive”.

Regarding `Clc1cccc(Cc2c(-c3cccc(Cl)c3)nc3ccc(Cl)cn23)c1`, the Potency result was “inactive”.

With `C[C@@H]1Cn2cnc(C(=O)Nc3ccc(CNC(=O)OC(C)(C)C)cc3)c2C(=O)N1`, the Potency result was “inactive”.

In the case of `COc1ccc(Cl)cc1-c1cc(C(=O)Nc2cc(OC)c(OC)c(OC)c2)[nH]n1`, the Potency result is “inactive”.

As for `CCOC(=O)c1c(-c2ccc(OC)cc2)oc2ccc(OCc3ccc(C(=O)OC)cc3)cc12`, the Potency result is “inactive”.

Regarding `COc1ccc(C(=O)Nc2nc(-c3ccc(S(=O)(=O)N4CCOCC4)cc3)cs2)cc1`, the Potency was 16.4 µM (active).

Regarding `CCOC(=O)C1C(=O)NC(N2CCN(c3ccccc3)CC2)=NC1c1ccco1` (stereo unspecified), the Potency result was “inactive”.

In the case of `CC(=O)Nc1ccc(C=CC(=O)c2ccc([N+](=O)[O-])cc2)cc1`, the Potency entry was “inactive”.

As for `NC(=O)CSc1nnc(-c2cccc(S(=O)(=O)N3CCOCC3)c2)o1`, the Potency entry was “inactive”.

On to `CCN(CC(=O)Nc1ccc(OC)cc1)C(=O)c1ccc(=O)n(Cc2ccccc2)n1`, for which the Potency was 18.4 µM (active).

Regarding `COc1ccc(COC[C@H](CC(C)C)N2CCN(C(=O)c3cccc(C(F)(F)F)c3)CCC2=O)cc1`, the Potency result is “inactive”.

As to `N#Cc1ccc(-c2ccc3nccn3c2)cc1`, the Potency result was “inactive”.

Turning to `COc1ccc(/C=C(/NC(=O)c2ccccc2)C(=O)Nc2cccc(C(=O)O)c2)cc1`, the Potency result was “inactive”.

Regarding `O=C(NC1CCCC1)C1c2ccccc2OCC(=O)N1Cc1ccccc1` (stereo unspecified), the Potency result is “inactive”.

On to `COc1cccc(-c2cc3nc(NCCOc4ccccc4Cl)n(C)c(=O)c3s2)c1`, for which the Potency result was “inactive”.

As to `N#Cc1ccc(OC2=NS(=O)(=O)c3ccccc32)cc1`, the Potency result is “inactive”.

For the molecule `CCc1ccc(OC2(C)CCN(CCOc3ccc(C)cc3)C2)cc1` (stereo unspecified), the Potency result is “inactive”.

With `Cc1cccc(C(=O)NC2CCN(CC(=O)Nc3cccc(Cl)c3)CC2)c1`, the Potency entry is “inactive”.
